Active and inactive are the calls of the source. Unless noted, the rule behind the calls is not given here.
Key:
[1] = compound effects on lung adenocarcinoma cell viability – A549, calcein-AM fluorescence, 48 h, basal, profiling panel (AID 1162); settings: higher = more signal; note: test concentration not given here
[2] = compound effects on differentiated 3T3-L1 adipocyte viability – cell-based, 3T3-L1 adipocytes, calcein-AM fluorescence, 48 h, basal, profiling panel (AID 1163); settings: 3T3-L1 adipocytes viability, higher = more signal; note: test concentration not given here
[3] = compound effects on hepatocellular carcinoma cell viability – HepG2, calcein-AM fluorescence, 48 h, basal, profiling panel (AID 1164); settings: higher = more signal; note: test concentration not given here
[4] = compound effects on multiple myeloma cell viability – MM1S, calcein-AM fluorescence, 48 h, basal, profiling panel (AID 1165); settings: higher = more signal;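 note: viability of MM1S multiple myeloma cells under basal unstimulated conditions; test concentration not given here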
[5] = calcein-AM signal in unstimulated myeloma cells – cell-based, calcein-AM fluorescence, 48 h, PK04 Diversity Set, profiling panel (AID 1166); settings: RPMI8226 myeloma viability, higher = more signal;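 note: cells grown under basal conditions without added stimulus; test concentration not given here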
[6] = JC-1 mitochondrial signal, unstimulated HepG2 cells – cell-based, JC-1 fluorescence, 24 h, 100 nL compound, profiling panel (AID 1167); settings: HepG2 mitochondrial potential, higher = more signal; note: test concentration not given here
[7] = JC-1 mitochondrial signal, unstimulated adipocytes – cell-based, JC-1 fluorescence, 3T3-L1 adipocytes, 24 h, 100 nL compound, profiling panel (AID 1168); settings: JC-1 mitochondrial fluorescence, higher = more signal, called active from +8 up or from −8 down; note: test concentration not given here
[8] = JC-1 mitochondrial signal, unstimulated myeloma cells – cell-based, JC-1 fluorescence, RPMI8226, 24 h, 100 nL compound, profiling panel (AID 1169); settings: JC-1 mitochondrial potential fluorescence, higher = more signal; note: test concentration not given here
[9] = JC-1 mitochondrial signal, unstimulated MM1S myeloma – cell-based, JC-1 fluorescence, 24 h, 100 nL compound, profiling panel (AID 1170); settings: MM1S mitochondrial potential, higher = more signal; note: test concentration not given here
[10] = resazurin metabolic signal in A549 cells – cell-based, resazurin fluorescence, 24 h, PK04 Diversity Set, profiling panel (AID 1171); settings: A549 viability, higher = more signal, called active from +8 up or from −8 down; note: test concentration not given here
[11] = resazurin metabolic signal in HepG2 cells – cell-based, resazurin fluorescence, 24 h, PK04 Diversity Set, profiling panel (AID 1172); settings: HepG2 viability, higher = more signal; note: test concentration not given here
[12] = budding yeast growth changes without added modifier – OD600, strain BY4716, 24 h, basal condition, primary screen (AID 1173); settings: S. cerevisiae BY4716 growth, OD600, 24 h; higher = more signal, called active from +8 up or from −8 down
[13] = viability profiling in MM1S myeloma cells – cell-based, resazurin fluorescence, basal, 24 h, PK04 Diversity Set, profiling panel (AID 1174); settings: higher = more signal, called active from +8 up or from −8 down; note: test concentration not given here
[14] = target: Dihydroorotate dehydrogenase (quinone), mitochondrial (Plasmodium falciparum (isolate 3D7)) (UniProt Q08210); assay: inhibition of P. falciparum DHODH – biochemical, C-terminal His tag, absorbance 600 nm, primary screen (AID 1175); settings: PfDHODH enzyme, DCIP absorbance 600 nm; higher = more signal, called active from +8 up or from −8 down;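 note: recombinant parasite enzyme with a five histidine tag at its C terminus; test concentration not given here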
[15] = inhibition of PAO1 biofilm formation – strain PAO1, LB-PBS medium, absorbance 600 nm, primary screen (AID 1176); note: test concentration not given here; settings: P. aeruginosa PAO1 growth/biofilm, A600, 12 h; higher = more signal
[16] = growth modulation of vineyard yeast isolate – strain RM11-1a, OD600, basal, 24 h, primary screen (AID 1177);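 note: cultures grown under basal conditions with no added stressor; test concentration not given here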; settings: S. cerevisiae RM11-1a growth, OD600, 24 h; higher = more signal, called active from +8 up or from −8 down
[17] = growth of efflux-deficient E. coli DRC39 – strain DRC39, OD650, 24 h, E. coli filamentation inducers, primary screen (AID 1178);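 note: growth measured as culture turbidity by optical density at 650 nm; test concentration not given here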; settings: E. coli DRC39 acrAB, higher = more signal, called active from +8 up or from −8 down
[18] = growth of efflux-deficient E. coli DRC39 – strain DRC39, OD650, 48 h, E. coli filamentation inducers, primary screen (AID 1179);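 note: screen aims at cell division blockers that make cells filament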; settings: E. coli DRC39 delta-acrAB growth, higher = more signal, called active from +8 up or from −8 down
[19] = viability profiling in RPMI8226 myeloma cells – cell-based, resazurin fluorescence, basal, 24 h, PK04 Diversity Set, profiling panel (AID 1180); settings: higher = more signal;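 note: RPMI8826 multiple myeloma cell line at 5000 cells per well; test concentration not given here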
[20] = target: E3 ubiquitin-protein ligase XIAP (Homo sapiens) (UniProt P98170); assay: small molecules binding XIAP protein – biophysical, small-molecule microarray, fluorescence 635 nm, primary screen (AID 1181); settings: higher = more signal;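 note: score merges 667 nm emission and signal to noise over triplicate slides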
Chain of E3 ubiquitin-protein ligase XIAP (Homo sapiens) (P98170 whole entry, looked up): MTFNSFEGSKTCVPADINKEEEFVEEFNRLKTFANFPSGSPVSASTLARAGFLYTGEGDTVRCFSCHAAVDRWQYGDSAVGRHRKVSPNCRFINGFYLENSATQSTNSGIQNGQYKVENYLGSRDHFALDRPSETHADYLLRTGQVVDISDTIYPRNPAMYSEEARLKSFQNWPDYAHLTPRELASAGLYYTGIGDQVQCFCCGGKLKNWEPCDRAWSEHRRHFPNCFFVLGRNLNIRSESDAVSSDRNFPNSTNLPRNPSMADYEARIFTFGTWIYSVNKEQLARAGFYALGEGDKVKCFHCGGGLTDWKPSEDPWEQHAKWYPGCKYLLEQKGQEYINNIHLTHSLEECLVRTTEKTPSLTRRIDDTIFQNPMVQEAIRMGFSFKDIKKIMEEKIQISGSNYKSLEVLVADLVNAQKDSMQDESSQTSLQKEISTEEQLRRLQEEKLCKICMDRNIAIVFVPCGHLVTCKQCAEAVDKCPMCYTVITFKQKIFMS

Chain of Dihydroorotate dehydrogenase (quinone), mitochondrial (Plasmodium falciparum (isolate 3D7)) (Q08210 whole entry, looked up): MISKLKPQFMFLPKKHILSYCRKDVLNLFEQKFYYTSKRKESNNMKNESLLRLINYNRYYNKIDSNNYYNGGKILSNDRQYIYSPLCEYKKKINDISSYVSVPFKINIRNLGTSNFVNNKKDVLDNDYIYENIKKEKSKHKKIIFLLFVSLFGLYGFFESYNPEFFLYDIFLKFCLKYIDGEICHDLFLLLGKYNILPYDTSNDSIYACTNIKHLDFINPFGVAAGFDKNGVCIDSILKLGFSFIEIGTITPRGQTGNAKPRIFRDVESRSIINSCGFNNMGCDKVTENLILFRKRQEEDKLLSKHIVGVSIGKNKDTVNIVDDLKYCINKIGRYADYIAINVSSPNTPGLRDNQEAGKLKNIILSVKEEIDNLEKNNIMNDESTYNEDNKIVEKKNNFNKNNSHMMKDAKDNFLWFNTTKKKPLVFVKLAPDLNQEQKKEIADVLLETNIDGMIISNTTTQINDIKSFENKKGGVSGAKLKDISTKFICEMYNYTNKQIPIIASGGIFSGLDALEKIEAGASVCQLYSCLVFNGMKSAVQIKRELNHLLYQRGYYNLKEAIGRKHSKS

SMILES | z-score [1] | z-score [2] | z-score [3] | z-score [4] | z-score [5] | z-score [6] | z-score [7] | z-score [8] | z-score [9] | z-score [10] | z-score [11] | z-score [12] | z-score [13] | composite z-score [14] | z-score [15] | z-score [16] | z-score [17] | z-score [18] | z-score [19] | composite z-score [20]
COc1ccc(C(=O)Nc2ccc(CN3C(=O)[C@]4(O[C@H](CC(=O)N(CCO)Cc5ccccc5)[C@@H]([Si](C)(C)c5ccc(OC)cc5)[C@@H]4C)c4ccccc43)cc2)cc1 | -0.937 | 1.19 | -1.52 | -1.92 | -2.73 | 0.353 | 0.324 (inactive) | -1.02 | -0.692 | -2.04 (inactive) | -1.18 | 0.352 (inactive) | -1.94 (inactive) | -0.633 (inactive) | 0.671 (inactive) | 2.51 (inactive) | -0.225 (inactive) | -0.575 (inactive) | -1.84 | -0.209
COCCCNC(=O)[C@@]1(c2ccc([N+](=O)[O-])cc2)CC(=O)N(C2CCCCC2)[C@@H]1c1ccc(CO)cc1I | 1.22 | 0.944 | 0.857 | -1.41 | -0.0154 | 2.88 | 0.802 (inactive) | 0.496 | 0.106 | 1.38 (inactive) | 0.545 | -0.24 (inactive) | 0.678 (inactive) | 0.219 (inactive) | 0.966 (inactive) | -0.251 (inactive) | 0.0675 (inactive) | -0.279 (inactive) | 1.16 | 0.0449
CC(=O)NCCCC[C@@H]1NC(=O)[C@H]2C[C@@H](C(=O)O)[C@@H](c3cccc(OCCO)c3)N2C1=O | -0.103 | -0.349 | 0.276 | 0.34 | 0.928 | 0.0103 | -0.55 (inactive) | -0.809 | -0.401 | 0.354 (inactive) | -0.7 | -0.757 (inactive) | 0.441 (inactive) | -0.969 (inactive) | 0.118 (inactive) | -0.587 (inactive) | -0.33 (inactive) | 0.0133 (inactive) | -0.0778 | -0.138
CO[C@H]1O[C@H](CO)[C@@H](OC(=O)CCc2ccccc2)[C@@H]2OC(=O)[C@@H](Cc3ccc4ccccc4c3)C/C=C/C[C@H](Cc3ccc4ccccc4c3)C(=O)O[C@@H]12 | 1.39 | 0.284 | 1.27 | -0.52 | 0.0085 | 0.111 | 0.945 (inactive) | 0.761 | 0.0944 | -1.39 (inactive) | -0.826 | -0.998 (inactive) | -0.333 (inactive) | -1.32 (inactive) | -0.0558 (inactive) | -1.11 (inactive) | 0.552 (inactive) | 0.9 (inactive) | -0.591 | 0.0302
COc1c(C)cc(-c2nc(-c3ccccc3)c3c(c2C)CO[Si]3(C(C)C)C(C)C)cc1C | -0.926 | -1.12 | -0.518 | -0.532 | -0.931 | -0.175 | -1.19 (inactive) | 0.379 | -0.294 | 1.44 (inactive) | 1.16 | 0.709 (inactive) | 0.032 (inactive) | 0.08 (inactive) | 0.845 (inactive) | -0.0161 (inactive) | 0.187 (inactive) | 0.135 (inactive) | 0.199 | 0.53
[N-]=[N+]=NCc1ccccc1[C@H]1OC(c2ccc(OCCCO)cc2)=N[C@@]1(Cc1ccccc1N=[N+]=[N-])C(N)=O | -0.0372 | -0.117 | -0.18 | -1.84 | -1.76 | -0.255 | 0.199 (inactive) | -1.06 | -0.928 | 0.85 (inactive) | 0.794 | -2.02 (inactive) | 0.393 (inactive) | -0.0773 (inactive) | -0.0963 (inactive) | 0.77 (inactive) | 0.0162 (inactive) | 0.394 (inactive) | -0.103 | -0.0773
O=C(N1CCOCC1)[C@]1(CCS(=O)(=O)c2ccccc2)N=C(c2ccc(OCCCO)cc2)O[C@@H]1c1ccccc1 | 0.569 | 1.29 | 0.176 | -0.345 | -0.0091 | 1.43 | 1.14 (inactive) | -0.176 | -0.424 | 0.54 (inactive) | 0.945 | 1.14 (inactive) | 0.564 (inactive) | 2.06 (inactive) | -0.981 (inactive) | 2.17 (inactive) | 2.71 (inactive) | 0.546 (inactive) | 0.413 | 0.0379
CC(C)C[C@@H]1NC(=O)[C@@H]2C[C@H](C(=O)NCCCCCCNC(=O)CS)[C@H](c3ccc(O)cc3)N2C1=O | 0.191 | 0.963 | -0.892 | -0.523 | 0.037 | -1.69 | -0.226 (inactive) | -0.684 | -0.391 | -0.399 (inactive) | 0.0799 | -0.295 (inactive) | -0.471 (inactive) | -0.283 (inactive) | 1.97 (inactive) | 0.199 (inactive) | 0.306 (inactive) | -0.874 (inactive) | -0.898 | 0.291
COC(=O)[C@@]1(Cc2ccc(F)cc2)[C@H]2c3cc(C(=O)N4CCCC4)n(C[C@H](O)CO)c3C[C@H]2CN1C(=O)c1ccccc1 | -1.21 | 0.24 | -0.674 | -0.26 | -1.07 | -0.438 | -1.11 (inactive) | -0.663 | -0.371 | 0.467 (inactive) | -0.462 | 0.897 (inactive) | -0.765 (inactive) | -0.323 (inactive) | 0.812 (inactive) | -0.108 (inactive) | -0.645 (inactive) | -0.0414 (inactive) | -0.797 | 0.0811

From PubChem BioAssay
